From PubChem BioAssay
This excerpt belongs to a sample that is enriched for hits.
miR-122 inh = miR-122 suppressors via Renilla sensor increase, primary screen, cell-based, Huh7 psiCHECK-miR122, Renilla luciferase, single point. 48 h. activation, % at 12.5 µM. 340,000 compounds, 0.14% hits. AID 623901, 2012;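 active = mean activation of 30% or more, with every replicate also reaching 30%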;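 also: 0% = median of neutral control wells and 100% = median of positive control wells; higher luciferase signal means stronger suppression of miR-122 activity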
* marks the source's active call; other numbers are inactive results.

SMILES	miR-122 inh
C[C@@H]1CN([C@H](C)CO)S(=O)(=O)c2ccc(C#Cc3ccccn3)cc2O[C@H]1CN(C)Cc1ccc(F)cc1	-1
CC(C)CC#Cc1cnc2c(c1)C(=O)N([C@@H](C)CO)C[C@H](C)[C@@H](CN(C)CC1CCOCC1)O2	2
CC(C)CC#Cc1ccc2c(c1)O[C@@H](CN(C)C(=O)NC1CCCC1)[C@@H](C)CN([C@@H](C)CO)S2(=O)=O	-14
Cc1ccc(-c2ccc3c(c2)O[C@H](CN(C)Cc2cccc(C(=O)O)c2)[C@@H](C)CN([C@@H](C)CO)S3(=O)=O)cc1	4
CC(C)CC#Cc1cnc2c(c1)C(=O)N([C@H](C)CO)C[C@H](C)[C@@H](CN(C)C(=O)NC1CCCC1)O2	-7
CC(C)NC(=O)N(C)C[C@H]1Oc2cc(-c3ccccc3)ccc2S(=O)(=O)N([C@H](C)CO)C[C@@H]1C	-12
COc1ccc(NS(=O)(=O)c2ccc(OC)c3ccccc23)cn1	-356
COc1cccc(C#Cc2ccc3c(c2)O[C@H](CN(C)C(=O)CN2CCOCC2)[C@@H](C)CN([C@@H](C)CO)S3(=O)=O)c1	-18
O=C(CCCCCCC(=O)Nc1ccccc1)NO	-232
C[C@H]1CN([C@@H](C)CO)C(=O)c2cc(-c3ccc(F)cc3)cnc2O[C@@H]1CN(C)Cc1ccccn1	-1
O=C(NNS(=O)(=O)c1ccc(Cl)cc1)c1cccs1	-116
CCC(=O)N(C)C[C@@H]1Oc2ncc(C#C[C@@H](C)O)cc2C(=O)N([C@@H](C)CO)C[C@@H]1C	0
C[C@H]1CN([C@@H](C)CO)C(=O)c2cc(-c3ccncc3)cnc2O[C@@H]1CN(C)C(=O)Cc1ccccn1	-2
O=C(C1CCCCC1)N1C[C@H]2[C@@H](c3ccccc31)[C@@H](CO)N2C(=O)c1ccccc1	-260
COc1cc(/C=C2/CCC/C(=C\c3cc(O)c(OC)c(Cl)c3)C2=O)cc(Cl)c1O	-113
COc1ccc(OC)c(Nc2nc(N)nc(CCl)n2)c1	32*
CO[C@H]1CN(C)C(=O)c2cc(NC(=O)Nc3ccccc3)ccc2OC[C@@H](C)NC[C@@H]1C	0
CCCC(NS(=O)(=O)c1ccc(Br)cc1)C(=O)O (configuration not stated)	36*
CO[C@@H]1CN(C)C(=O)c2ccc(NC(C)=O)cc2OC[C@@H](C)N(C(=O)c2ccccc2F)C[C@H]1C	35*
CCC(=O)N(C)C[C@H]1Oc2cc(C#C[C@H](C)O)ccc2S(=O)(=O)N([C@H](C)CO)C[C@@H]1C	1
COCC#Cc1cnc2c(c1)C(=O)N([C@@H](C)CO)C[C@H](C)[C@H](CN(C)C(=O)Nc1c(C)noc1C)O2	-5
CCC(=O)Nc1ccc2c(c1)OC[C@@H](C)N(C(=O)CN1CCOCC1)C[C@H](C)[C@H](OC)CN(C)C2=O	-3
C[C@@H](O)C#Cc1ccc2c(c1)O[C@H](CN(C)C(=O)Cc1ccccn1)[C@@H](C)CN([C@@H](C)CO)S2(=O)=O	-4
COc1ccccc1C(=O)Nc1ccc2c(c1)C(=O)N(C)[C@H]1CC[C@H](CC(=O)NCc3ccc(Cl)c(Cl)c3)O[C@@H]1CO2	-139
CCCNC(=O)N(C)C[C@@H]1Oc2cc(C#CC(C)C)ccc2S(=O)(=O)N([C@H](C)CO)C[C@@H]1C	-9
SMILES	miR-122 inh
Cc1noc(C)c1NC(=O)N(C)C[C@@H]1Oc2cc(C#CCC(C)C)ccc2S(=O)(=O)N([C@H](C)CO)C[C@H]1C	1
C[C@@H]1CN([C@@H](C)CO)S(=O)(=O)c2ccc(Br)cc2O[C@H]1CN(C)S(C)(=O)=O	-2
Cc1noc(C)c1S(=O)(=O)N(C)C[C@@H]1Oc2c(NC(=O)C3CCCCC3)cccc2C(=O)N([C@H](C)CO)C[C@@H]1C	-197
C[C@@H]1CN([C@@H](C)CO)S(=O)(=O)c2ccc(-c3cccnc3)cc2O[C@H]1CN(C)Cc1ccccn1	3
C[C@@H]1CN([C@H](C)CO)C(=O)c2cc(-c3cccnc3)cnc2O[C@@H]1CN(C)S(C)(=O)=O	-4
C[C@H]1CN([C@@H](C)CO)S(=O)(=O)c2ccc(-c3cccc(C(=O)N(C)C)c3)cc2O[C@@H]1CN(C)C(=O)Nc1ccccc1	-16
CCN1CCN(Cc2ccc(NC(=O)c3cc(NC(=O)c4cc5cccc(OC)c5o4)cc(OC)c3)cc2C(F)(F)F)CC1	31*
COCC(=O)N(C)C[C@H]1Oc2cc(-c3ccccc3F)ccc2S(=O)(=O)N([C@H](C)CO)C[C@H]1C	46*
COc1cccc(-c2cnc3c(c2)C(=O)N([C@H](C)CO)C[C@@H](C)[C@H](CN(C)Cc2ccccc2)O3)c1	-7
C[C@@H]1CN([C@@H](C)CO)C(=O)c2cc(Br)cnc2O[C@@H]1CN(C)Cc1cccc(F)c1	6
Cc1ccccc1-c1ccc([C@@H]2[C@@H](CO)N3CCCCN(C(=O)Nc4ccc(F)cc4)C[C@@H]23)cc1	31*
COc1cccc(NC(=O)N(C)C[C@@H]2Oc3cc(C#Cc4ccccc4)ccc3S(=O)(=O)N([C@H](C)CO)C[C@@H]2C)c1	4
COC(=O)C[C@@H]1CC[C@@H]2[C@@H](COc3ccc(NS(=O)(=O)c4ccccc4F)cc3C(=O)N2C)O1	42*
CCNC(=O)C[C@@H]1CC[C@@H]2[C@@H](COc3ccc(NC(=O)c4ccccc4)cc3C(=O)N2C)O1	42*
CO[C@@H]1CN(C)C(=O)c2cc(NC(=O)Nc3ccccc3)ccc2OC[C@@H](C)NC[C@@H]1C	-1
CCCCCCCCCn1c2c(c(=N)c3c1CCC3)CCC2	47*
C[C@@H]1CN([C@@H](C)CO)S(=O)(=O)c2ccc(C#CC3(O)CCCC3)cc2O[C@@H]1CN(C)C(=O)c1cccnc1	47*
C[C@@H]1CN([C@@H](C)CO)C(=O)c2cc(C#CCN(C)C)cnc2O[C@H]1CN(C)C(=O)Cc1ccncc1	3
COc1cccc(S(=O)(=O)N(C)C[C@@H]2Oc3ncc(C#CCC(C)C)cc3C(=O)N([C@@H](C)CO)C[C@H]2C)c1	4
COCC(=O)N(C)C[C@@H]1Oc2cc(-c3cccc(F)c3)ccc2S(=O)(=O)N([C@@H](C)CO)C[C@H]1C	-2
C[C@H](CO)N1C[C@H](C)[C@@H](CN(C)Cc2ccccn2)Oc2cc(-c3cccc(C#N)c3)ccc2S1(=O)=O	-39
CC(C)CC#Cc1ccc([C@H]2[C@@H](CO)N3CCCCN(S(=O)(=O)Cc4ccccc4)C[C@H]23)cc1	35*
COCC(=O)Nc1ccc2c(c1)OC[C@H](C)N(C(C)=O)C[C@@H](C)[C@H](OC)CN(C)C2=O	-2
C[C@H]1CN([C@@H](C)CO)C(=O)c2cc(-c3cncnc3)cnc2O[C@H]1CN(C)Cc1ccccc1	-3
CC(=O)N(C)C[C@H]1Oc2cc(/C=C/c3ccccc3)ccc2S(=O)(=O)N([C@H](C)CO)C[C@@H]1C	6
CC(=O)N(C)C[C@H]1Oc2cc(C#CC3(O)CCCC3)ccc2S(=O)(=O)N([C@@H](C)CO)C[C@H]1C	-12
C[C@H](O)C#Cc1ccc2c(c1)O[C@H](CN(C)CC1CCOCC1)[C@@H](C)CN([C@H](C)CO)S2(=O)=O	-17
Cc1cccc(C(=O)Nc2cccc(S(=O)(=O)NCc3ccco3)c2)c1	-95
CCCNC(=O)Nc1ccc2c(c1)C(=O)N(C)[C@H]1CC[C@@H](CC(=O)NCC3CCCCC3)O[C@@H]1CO2	42*
